Measurements as given in PubChem BioAssay (NCATS).
Records with an inconclusive call do not appear. Activity calls are given as the source filed them. The call rests on the fitted dose curve; in most records, active means well fitted curve in the direction sought with a large enough effect; inconclusive means small, poorly fitted or top-dose-only effect, or another doubt; inactive means no such curve, though single readings can be large; an effect the other way counts as inactive or inconclusive.

Columns and labels:
[1] = qHTS assay for measurement of the activity of small molecule inhibitors on Zika virus induced Caspase-3 activity in human iPSC derived neural progenitor cells (hNPCs) (AID 1224857); further: % of control where 0% means no effect; nearly all actives have a fitted effect of over 65% in size
Outline: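 Cells were plated at 350 per well and grown 16 to 20 hours. Compound pretreatment lasted one hour, after which ZIKV (2 FFU/cell) was added for 6 hours. Percent inhibition was normalized between uninfected and infected controls.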

[2] = qHTS assay for measurement of the activity of small molecule inhibitors on Zika virus induced Caspase-3 activity in human astrocytoma cells (AID 1224859);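 further: plate controls were ZIKV-infected untreated cells for no effect and uninfected cells for full effect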
Outline: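 Percent inhibition of virus-induced caspase-3/7 signal is calculated against uninfected and ZIKV-infected control cells. Cells are SNB-19, infected at 2 FFU/cell for 6 h after 1 h compound exposure.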

[3] = qHTS assay to identify small molecule inhibitors of chordoma cells - UCH-1 (AID 1259355); further: on the % scale 0 is the no-effect control and ±100 the full control effect; nearly all actives have a fitted effect of over 55% in size
Outline: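 Screening used approved and investigational drugs in 15-point titration against 800 seeded cells per well. A fixed combination of auranofin with camptothecin, doxorubicin, rubitecan and topotecan followed compound addition, and growth was scored by CellTiter-Glo after 48hr.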

[4] = qHTS assay to identify small molecule inhibitors of chordoma cells - UCH-2 (AID 1259356); further: series mostly up to about 46 µM; on the % scale 0 is the no-effect control and ±100 the full control effect

NS(=O)(=O)c1cc2c(cc1C(F)(F)F)NC(Cc1ccccc1)NS2(=O)=O (stereo not drawn)
inactive: outcome [1] | outcome [2] | Potency [3] | outcome [4]

O=c1[nH]c(=O)c2[nH]c(=O)[nH]c2[nH]1
inactive: activity change, negative = inhibition [1] -8.73% [at 9.06 µM] | activity change, negative = inhibition [2] -0.8% [at 9.06 µM] | Potency [3] | outcome [4]

O=C(O)[C@H](O)c1ccccc1
inactive: outcome [1] | outcome [2] | Potency [3] | outcome [4]

CCCCC/C(C=O)=C\c1ccccc1
inactive: outcome [1] | outcome [2] | Potency [3] | outcome [4]

O=S(=O)(O)NC1CCCCC1
inactive: outcome [1] | outcome [2] | Potency [3] | outcome [4]

CCn1cc(C(=O)O)c(=O)c2cnc(N3CCNCC3)nc21
inactive: outcome [1] | outcome [2] | Potency [3] | outcome [4]

Cc1ccc(C(C)C)cc2c(C)ccc1-2
inactive: outcome [1] | outcome [2] | Potency [3] | outcome [4]

N[C@@H](CSSC[C@H](N)C(=O)O)C(=O)O
inactive: activity change, negative = inhibition [1] -8.71% [at 0.568 µM] | activity change, negative = inhibition [2] 23% [at 0.568 µM] | Potency [3] | outcome [4]

Oc1ccc(C(O)CNCCCCCCNCC(O)c2ccc(O)c(O)c2)cc1O (stereo not drawn)
inactive: outcome [1] | outcome [2] | Potency [3] | outcome [4]

O=c1[nH]cnc2c1ncn2[C@@H]1O[C@H](CO)[C@@H](O)[C@H]1O
inactive: outcome [1] | outcome [2] | Potency [3] | outcome [4]

C[C@H](N)[C@H](O)c1cccc(O)c1
inactive: outcome [1] | outcome [2] | Potency [3] | outcome [4]

C[C@]12CC[C@@H]3c4ccc(O)cc4CC[C@H]3[C@@H]1CC[C@@H]2OC(=O)CCC1CCCC1
inactive: outcome [1] | outcome [2] | Potency [3] | outcome [4]
